Screens as filed in PubChem.
This excerpt belongs to a sample that is enriched for hits.
Shiga inhibitor – A qHTS for Small Molecule Inhibitors of Shiga Toxin. Vero cells, Shiga toxin protein synthesis inhibition reporter. inhibition, % at 38.7 µM. 9.2% of 290,000 active. AID 2315, 2010; in the data active = inhibition mostly above about 28%, no sharp cut-off; inactive = mostly below about 43%
Marburg entry inh – qHTS for inhibitors of binding or entry into cells for Marburg Virus; Potency, µM (titrated, usually from 37.8 µM), actives largely listed as inhibitors; AID 540276, 2011; Marburg virus pseudotyped entry inhibition, cell reporter; 1.8% of 300,000 active; calls by dose curve; tested in HEK293 cells
AMA1 RON2 block – qHTS for Inhibitors of AMA1-RON; Towards Development of Antimalarial Drug Lead: Primary Screen. Plasmodium falciparum AMA1 (3D7) - RON2 peptide interaction. AlphaScreen AMA1-biotinylated RON2 peptide binding. Potency, µM (highest dose often 58.2 µM), usual class: inhibitors. 0.2% of 360,000 active. AID 720542, 2013; active = well fitted inhibition curve with a large enough effect; inconclusive = small, poorly fitted or top-dose-only effect; inactive = no such curve, though single readings can be large or run the other way; also: nearly all actives have a fitted effect of over 45% in size
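AMA1 (3D7) with his tag at 25 nM final met compounds first, then biotinylated RON2 peptide at 25 nM; detection used donor plus acceptor beads, 10 µg/mL apiece, read by AlphaScreen after 30 min at room temperature.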
Lassa entry inh – qHTS for Inhibitors of binding or entry into cells for Lassa Virus. Lassa virus pseudotype entry inhibition, cell reporter. Potency, µM (titrated, usually from 37.9 µM), most hits filed as inhibitors. 1.2% of 300,000 active; calls by dose curve; tested in HEK293 cells; also: nearly all actives have a fitted effect of over 50% in size
Cycloheximide cs – Cycloheximide Counterscreen for Small Molecule Inhibitors of Shiga Toxin; max response, %; 12% of 300,000 active; cell reporter, cycloheximide protein synthesis inhibition counterscreen; in the data active = max response mostly above about 13%, no sharp cut-off; inactive = mostly below about 14%; also: read at 38.3 µM for the half of the compounds with a filed dose
Each line names hits and unclear results; the compound was inactive in the other large screens; ! = a repeat was not active.

COCCN=C1Sc2nc3ccc(C)cc3cc2CN1Cc1ccco1	Shiga inhibitor 114, Cycloheximide cs 52
O=C(CCC1COc2ccccc2O1)NC1CCCCC1 (centres undefined)	Marburg entry inh inconclusive, Cycloheximide cs 36
COc1ccc(C(=O)Nc2nccs2)cc1OC	Cycloheximide cs 28
Cc1nn(-c2ccc(N3CCCC3)nn2)c(C)c1CCC(=O)Nc1ccc(F)cc1F	none (no result: Shiga inhibitor, Marburg entry inh, AMA1 RON2 block, Cycloheximide cs)
O=C(Nc1ccc(F)cc1)c1c(Cl)nc2ccccn12	Shiga inhibitor 73, Marburg entry inh inconclusive, Cycloheximide cs 31
Fc1cccc(Cl)c1C1Nc2cccc3cccc(c23)N1	Cycloheximide cs 24 (no result: Marburg entry inh, Lassa entry inh)
COc1cccc(NC2=C(NCCO)C(=O)c3ccccc3C2=O)c1	AMA1 RON2 block inconclusive, Lassa entry inh inconclusive, Cycloheximide cs 11 (no result: Shiga inhibitor)
Cc1ccc(NC(=O)CCCc2nc3ccccc3s2)c(O)c1	none
O=c1c(-c2ccc(O)cc2)coc2cc(OC3OC(CO)C(O)C(O)C3O)ccc12 (centres undefined)	Shiga inhibitor 43, Cycloheximide cs 20
COc1ccccc1/C=C/C(=O)N1CCC(c2ccccc2)C1 (centres undefined)	Shiga inhibitor 71, Marburg entry inh inconclusive, Cycloheximide cs 52
CC(C)OC(=O)CC(=O)CSc1nc2c(cc1C#N)CCCCC2	Shiga inhibitor 72, Cycloheximide cs 52
O=C(NC(=S)NNC(=O)c1ccccc1F)c1cccnc1	Shiga inhibitor 55, Cycloheximide cs 20
CCCS(=O)(=O)Nc1cc(-c2cn3cccc(C)c3n2)ccc1C	none (no result: Shiga inhibitor, AMA1 RON2 block, Cycloheximide cs)
Fc1cccc(Cl)c1Cn1nnc(-c2ccc3c(c2)OCO3)n1	Shiga inhibitor 146, Lassa entry inh inconclusive, Cycloheximide cs 62
Cc1ccc(C(=O)Cn2nnc3ccccc32)cc1	Shiga inhibitor 66, Marburg entry inh inconclusive, Cycloheximide cs 38
COc1ccccc1/C=C/C=N/N1CCN(Cc2ccccc2)CC1	AMA1 RON2 block inconclusive, Cycloheximide cs 13
O=C(Nc1cccnc1)c1ccc(NC(=O)c2ccco2)cc1	Cycloheximide cs 19
Cc1ccc(C(=O)Nc2nc(-c3ccccn3)cs2)o1	Shiga inhibitor 47.6, Cycloheximide cs 23.1 (no result: Marburg entry inh, Lassa entry inh)
COc1cccc(NC(=O)CCc2nc(-c3cccs3)no2)c1	none
Cc1ccc(OCc2nnc(SCC(=O)c3cccs3)n2-c2ccccc2)cc1C	Shiga inhibitor 73, Marburg entry inh inconclusive, Lassa entry inh inconclusive, Cycloheximide cs 31
COC(=O)c1c(C)oc2ccc(N(C(=O)c3ccncc3)S(=O)(=O)c3ccccc3)cc12	Marburg entry inh inconclusive, Lassa entry inh inconclusive
CCCN(CC(=O)Nc1ccccc1C)C(=O)Cc1c(C)nc2ccccc2c1C	none (no result: Shiga inhibitor, Marburg entry inh, Lassa entry inh, Cycloheximide cs)
O=C(C1COc2ccccc2O1)N1CCc2ccccc21 (centres undefined)	Shiga inhibitor 67, Cycloheximide cs 68
Cc1cn2c(=O)c(S(=O)(=O)Nc3ccc(OC(F)(F)F)cc3)c(C)nc2s1	none (no result: Shiga inhibitor, Marburg entry inh, AMA1 RON2 block, Cycloheximide cs)
NC(=O)c1ccccc1NC(=O)c1ccc2ccccc2c1	Shiga inhibitor 79, Marburg entry inh inconclusive, Lassa entry inh inconclusive, Cycloheximide cs 57
COc1ccc2[nH]c(=O)c(CNc3ccc(C)cc3C)cc2c1	Shiga inhibitor 70, Lassa entry inh inconclusive, Cycloheximide cs 30
CC(=O)Oc1cc2c(c3ccccc13)CCC2=O	none (no result: Shiga inhibitor, Cycloheximide cs)
C/C(=N\NC(=O)c1cc(-c2cccnc2)nc2ccccc12)c1ccc(O)cc1O	Marburg entry inh 7.1µM, Lassa entry inh 6.3µM
O=C(N/N=C/c1cc([N+](=O)[O-])ccc1O)c1ccncc1	none (no result: Marburg entry inh, Lassa entry inh)
CCOc1ccc(CNC(=O)c2ccc3oc(=O)n(Cc4ccccc4)c3c2)cc1	Lassa entry inh 5µM (no result: Shiga inhibitor, Marburg entry inh, AMA1 RON2 block, Cycloheximide cs)
Cc1ccc(C(=O)C(NC(=O)c2ccco2)N2CCOCC2)cc1 (centres undefined)	Shiga inhibitor 53, Cycloheximide cs 39
Cc1cnc(NC(=O)Nc2ccc(OCc3ccccc3)cc2)c(Br)c1	Marburg entry inh inconclusive, Cycloheximide cs 16
CCN(CC)c1ccc(/C=C(/C#N)c2nc3ccc(C)cc3[nH]2)c(OC(C)C)c1	Marburg entry inh inconclusive, Lassa entry inh inconclusive, Cycloheximide cs 15
O=C1CCCC/C1=C/Nc1ccc(C(=O)O)cc1	Marburg entry inh inconclusive, Cycloheximide cs 30
CCCN1CCN(S(=O)(=O)c2ccc(-n3cnnn3)cc2)CC1	none (no result: Marburg entry inh, Lassa entry inh)
CCCc1cc(=O)[nH]c(SCC(=O)Nc2cc(C)on2)n1	none
O=C(Nc1ccc(-c2noc(CCc3ccccc3)n2)cc1)c1ccco1	Shiga inhibitor 85, Marburg entry inh inconclusive, Lassa entry inh inconclusive, Cycloheximide cs 58
CN1CCN(C(=O)/C=C/c2cn(-c3ccccc3)nc2-c2ccc3c(c2)OCCO3)CC1	Marburg entry inh 20.6µM, Lassa entry inh inconclusive
COc1ccccc1NC(=O)Nc1cnccn1	Lassa entry inh inconclusive
COc1cccc(NC(=O)Nc2cccs2)c1	Cycloheximide cs 24
Cc1cc(Cl)ccc1Oc1nc(-c2ccc(F)cc2)ccc1C#N	none
Cn1cccc1CNC(=O)Nc1ccc(Cl)c(Cl)c1	Lassa entry inh inconclusive, Cycloheximide cs 37
CC(C)Cc1nnc(NC(=O)Nc2ccccc2)s1	Shiga inhibitor 57, Marburg entry inh inconclusive, Lassa entry inh inconclusive, Cycloheximide cs 46
CCc1cc(C(=O)Cc2nc3ccccc3s2)c(O)cc1OCC(=O)O	none
CC1(Cc2ccc(OC(F)(F)F)cc2)C(=O)Nc2c(Cl)ccc(Cl)c21 (centres undefined)	none (no result: Shiga inhibitor, Marburg entry inh, Lassa entry inh, Cycloheximide cs)
O=C1CSC(=S)N1N=Cc1ccccc1O	none (no result: Shiga inhibitor, Cycloheximide cs)
COc1ccc(C(C(=O)NC(C)(C)C)N(C(=O)CCC(=O)Nc2cc(C)on2)c2ccccc2F)cc1 (centres undefined)	none (no result: Lassa entry inh)
CC1(C)Cc2nc3sc4c(NCCO)ncnc4c3cc2CS1	Cycloheximide cs 20 (no result: Marburg entry inh, Lassa entry inh)
COC(=O)C1=C(N)Oc2cc(C)[nH]c(=O)c2C1c1ccccc1OC (centres undefined)	none
COC(=O)N[C@@H](c1cccc(C)c1)[C@]1(C(C)=O)CCCC1=O	none (no result: Shiga inhibitor, AMA1 RON2 block, Lassa entry inh, Cycloheximide cs)
COc1ccc(-c2nc3n(n2)C(c2ccc(OC)cc2)C(C(=O)Nc2cccnc2)=C(C)N3)cc1 (centres undefined)	none (no result: Shiga inhibitor, AMA1 RON2 block, Cycloheximide cs)
CC(C)(C)c1ccc(S(=O)(=O)N2CCN(CC(O)COCC3CCCO3)CC2)cc1 (centres undefined)	none (no result: Shiga inhibitor, Marburg entry inh, Lassa entry inh, Cycloheximide cs)
Cc1cccc(N(Cc2cc3ccccc3[nH]c2=O)C(=O)c2cccs2)c1	none
CC(C)c1ccc(OCc2ccc(C(=O)N3CCN(c4ccccn4)CC3)cc2)cc1	Marburg entry inh inconclusive, Lassa entry inh inconclusive, Cycloheximide cs 30
O=C(Nc1ccc(N2CCCC2)c(Cl)c1)c1cccnc1	Shiga inhibitor 54, Cycloheximide cs 39
Cc1ccc(C(NC(=O)Nc2ccccn2)C(Cl)(Cl)Cl)cc1F (centres undefined)	Marburg entry inh inconclusive
COc1cc(C2CC(=O)c3c([nH]c(C(=O)OCC4CCCCC4)c3C)C2)cc(OC)c1OC (centres undefined)	Marburg entry inh inconclusive (no result: Shiga inhibitor, AMA1 RON2 block, Cycloheximide cs)
CCOC(=O)C1=C(NC(=S)NC(=O)c2ccccc2)c2ccccc2CC12CCCC2	Marburg entry inh 3.7µM, Lassa entry inh 2.6µM
